Sampled rows, rich in hits. Any-hit rate of the full collection: about 5.7%.
HP1b chromo inh – HP1-beta chromodomain-methylated histone interaction inhibition; Potency, µM (doses to about 114 µM), without a hit: at the top dose activity change, negative = inhibition, usual class: inhibitors; AID 540317; actives 0.56% (n = 390,000); AlphaScreen HP1-beta / biotin-H3K9me3 peptide binding; P83916; further: potency means the concentration at half of the fitted maximal effect; nearly all actives have a fitted effect of over 70% in size
Target sequence (P83916 whole entry, looked up): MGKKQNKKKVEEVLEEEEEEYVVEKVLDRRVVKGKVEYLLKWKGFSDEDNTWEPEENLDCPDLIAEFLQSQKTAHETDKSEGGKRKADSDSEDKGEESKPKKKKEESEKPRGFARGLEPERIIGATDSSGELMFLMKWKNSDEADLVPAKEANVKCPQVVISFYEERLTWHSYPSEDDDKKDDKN
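HP1-beta protein (50 nM final) preincubated 30 min at room temperature with biotinylated H3(1-18)K9me3 peptide (50 nM) in PBS pH 7.4, 0.01% Tween-20, then compound added for 30 min. AlphaScreen streptavidin donor/nickel chelate acceptor beads (10 ug/mL final), 30 min dark, luminescence read.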
PI5P4K alpha inh – PI5P4K alpha (human) kinase inhibition | actives 1.2% (n = 330,000) | max response, % | P48426 | AID 652105 | PI5P4Kalpha enzyme, ADP-Glo luminescence, 60 min; active compounds read low; active means max response of -50% or lower; inconclusive means between -30% and -50%; inactive means -30% or higher; further: value at the top dose of about 77 µM; on the % scale 0 is the no-effect control and ±100 the full control effect
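Compounds were pin-transferred onto PI5P4Kalpha and substrate in HEPES pH 7.4 buffer with EGTA, CHAPS and 5% DMSO. ATP (5 microM final) started the reaction, which ran 60 minutes at room temperature before ADP-Glo detection.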
JMJD2A Tudor inh – inhibitors of human JMJD2A Tudor domain; O75164; AID 504339; AlphaScreen JMJD2A-Tudor / H3K4me3 peptide binding; Potency, µM (titrated, usually from 114 µM), without a hit: top-dose activity change, negative = inhibition, actives largely listed as inhibitors; actives 4.4% (n = 390,000); further: potency means the concentration at half of the fitted maximal effect; on the % scale 0 is the no-effect control and ±100 the full control effect; nearly all actives have a fitted effect of over 50% in size
L3MBTL1 block – inhibitors of human L3MBTL1; Potency, µM (doses to about 57.1 µM), inactives show top-dose activity, negative = inhibition, usual class: inhibitors; Q9Y468; AlphaScreen L3MBTL1–H3K9me1 peptide binding; actives 0.66% (n = 230,000); further: potency means the concentration at half of the fitted maximal effect; on the % scale 0 is the no-effect control and ±100 the full control effect; nearly all actives have a fitted effect of over 60% in size
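Displacement of a biotinylated histone H3(1-15) peptide monomethylated at Lys9 (75 nM) from L3MBTL1 (50 nM) was measured by AlphaScreen after a 30 min room-temperature compound incubation; cefsulodin titration served as intraplate control.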
BAZ2B inh – inhibitors of human BAZ2B bromodomain; actives 4.4% (n = 360,000); AlphaScreen BAZ2B-H3K14Ac peptide displacement; Q9UIF8; Potency, µM (doses to about 114 µM), for inactives: top-dose activity change, negative = inhibition, most hits filed as inhibitors; further: potency means the concentration at half of the fitted maximal effect; on the % scale 0 is the no-effect control and ±100 the full control effect; nearly all actives have a fitted effect of over 60% in size
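Multi-concentration screen (max 110 uM) measuring displacement of acetylated histone H3 peptide from BAZ2B by AlphaScreen, using 50 nM protein, 50 nM peptide and 10 ug/mL streptavidin donor plus Ni-chelate acceptor beads.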
KDM4E inh – inhibitors of human JMJD2E histone demethylase. B2RXH2. JMJD2E catalytic domain, FDH-coupled NADH fluorescence (FDH is formaldehyde dehydrogenase). Potency, µM (titrated, usually from 57.1 µM), inactives show at the highest dose activity change, negative = inhibition, actives largely listed as inhibitors. actives 1.6% (n = 230,000); active means well fitted inhibition curve with a large enough effect, not every such curve was filed as active; inconclusive means small, poorly fitted or top-dose-only effect, or another doubt; inactive means no such curve, though single readings can be large or run the other way;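 further: potency means the concentration at half of the fitted maximal effect; 0% = wells with enzyme and -100% = buffer wells without enzyme; nearly all actives have a fitted effect of over 50% in size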
Target sequence (B2RXH2 1-337 limits assumed): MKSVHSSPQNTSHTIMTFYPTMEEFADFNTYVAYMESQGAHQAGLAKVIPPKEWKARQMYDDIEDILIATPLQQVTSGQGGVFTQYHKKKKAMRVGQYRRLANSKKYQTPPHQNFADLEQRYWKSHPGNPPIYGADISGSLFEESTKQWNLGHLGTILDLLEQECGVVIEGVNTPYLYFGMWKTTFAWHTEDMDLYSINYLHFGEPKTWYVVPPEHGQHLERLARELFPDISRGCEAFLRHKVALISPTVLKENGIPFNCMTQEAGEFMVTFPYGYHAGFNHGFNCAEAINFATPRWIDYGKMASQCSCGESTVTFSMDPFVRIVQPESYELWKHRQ
* = called active by the depositor; ? = inconclusive; nt = no result shown; ! = not active in a repeat; [ ] = another dose, or the depositor's remark. Unless noted, the call rests on the fitted dose curve; in most records, active means well fitted inhibition curve with a large enough effect; inconclusive means small, poorly fitted or top-dose-only effect; inactive means no such curve, though single readings can be large or run the other way.

SMILES | HP1b chromo inh | PI5P4K alpha inh | JMJD2A Tudor inh | L3MBTL1 block | BAZ2B inh | KDM4E inh
CN1C(=O)NC(=O)/C(=C/c2ccc([N+](=O)[O-])s2)C1=O | ? | -56* | ? | nt | 50µM* | 22µM*
CCC(C)N1C(=O)/C(=C/c2ccc3c(c2)CCN3CCCCl)C(=O)NC1=S (stereo unspecified) | ? | -67* | 50µM* | ? | 50µM* | 0%
CC(C)(O)C1C2OC(=O)C1[C@]1(O)CC3O[C@@]34C(=O)OC2[C@@]14C (stereo partly specified) | nt | nt | nt | nt | nt | -3%
CCOC(=O)c1ncn2c1CN(C)C(=O)c1cc(N=[N+]=[N-])ccc1-2 | nt | nt | nt | nt | nt | -4%
Cc1ccc(N2C(=O)NC(=O)/C(=C\c3cccn3C(C)(C)C)C2=O)cc1 | 42% | -2 | -16% | -2% | -1% | -5%
CCC(C)C1O[C@]2(C=CC1C)CC1CC(C/C=C(\C)[C@H](OC3CC(OC)C(O[C@H]4CC(OC)[C@@H](O)C(C)O4)C(C)O3)[C@@H](C)/C=C/C=C3\COC4C(O)C(C)=C[C@H](C(=O)O1)[C@@]34O)O2 (stereo partly specified) | nt | nt | nt | nt | nt | 0%
O=c1c2ccccc2nc(/C=C/c2cccnc2)n1Cc1ccccc1 | ? | 2 | 22µM* | 6.3µM* | 10µM* | 7.9µM*
COc1ccc(CCNCc2ccccc2F)cc1OC | 19% | -6 | -4% | 6% | -4% | 0%
C=CCNC(=S)/N=C/c1c(O)[nH]c(=O)[nH]c1=O | 21% | -52* | -3% | 4% | 8% | 2.5µM*
CCCCn1c(-c2ccoc2C)n[nH]c1=S | 9% | -5 | 7.9µM* | 10% | 2% | -6%
Cc1ccc(N2C(=O)NC(=O)C(CCc3ccccn3)(Cc3cccc(Cl)c3Cl)C2=O)cc1 (stereo unspecified) | 4% | -2 | -9% | -3% | 2% | 2%
CN1[C@@H]2CC[C@H]1CC(O[C@@H](c1ccccc1)c1ccc(Cl)cc1)C2 (stereo partly specified) | nt | nt | nt | nt | nt | -23%
Cc1cc2c(cc1C)-n1c(-c3ccccc3)c3c(=O)n(C)c(=O)n(C)c3c1C(c1ccco1)N2 (stereo unspecified) | 12% | nt | -29% | nt | ? | nt
Cc1ccc(-c2nn(C)c(=O)c3ccccc23)cc1CNC(=O)/C=C/c1ccccc1 | 16% | -1 | -16% | 32% | 12% | ?
C=CCn1c(O)c(C(C)=Nc2ccc(C(=O)OCC)cc2)c(=O)[nH]c1=O | 30% | -17 | 5% | nt | 79µM* | -11%
O=C1C(Cl)=C(N2CCOCC2)C(=O)N1c1ccccc1F | 76% | 8 | -12% | ? | -27% | nt
C=CCN1C(=O)NC(=O)/C(=C/c2ccc(N(C)C)c(Br)c2)C1=O | 33% | -59* | -12% | -11% | -33% | -24%
O=c1cccc2n1CC1CC2CN(Cc2c(Cl)cccc2Cl)C1 (stereo unspecified) | 8% | nt | -36% | 6% | 56µM* | 1%
COC(=O)C1=CO[C@@H](C)[C@@H]2CN3CC[C@]4(C(=O)Nc5c4ccc(OC)c5OC)[C@H]3C[C@H]12 | nt | nt | nt | nt | nt | -4%
Cc1ccc(N2C(=O)NC(=O)/C(=C\c3cnc(-c4ccccc4)nc3)C2=O)cc1 | -19% | ? | ? | 1% | 1% | 3.2µM*
COC(=O)[C@@H]1C[C@@]2(O)[C@@H](O)[C@@H](O)[C@@H](O)C[C@H]2N1Cc1cccnc1 | nt | nt | nt | nt | nt | -4%
NC(=S)/N=C/c1c(O)[nH]c(=O)[nH]c1=O | 12% | -60* | -26% | 2% | -12% | ?
CC1CC(C)C(=O)[C@H](C(O)CC2CC(=O)NC(=O)C2)C1 (stereo partly specified) | nt | nt | nt | nt | nt | 3%
C[C@@H]1NCCc2cc(O)c(O)cc21 | ? | -3 | 20µM* | -1% | -4% | 11µM*
O=C1CCC[C@H]2[C@H]3CCCN4CCCC(=CN12)[C@@H]34 | nt | nt | nt | nt | nt | -16%
CC(=O)Nc1ccc(CC(=O)N2CCN(Cc3ccccc3)CC2)cc1 | 5% | -5 | -9% | nt | -6% | nt
Cc1cccc(N2CCc3c2nc2ccccc2c3N)c1 | ? | -5 | 3.2µM*! | -1% | ? | ?
COc1ccc2[nH]c(C)c(CCN3CCC(=O)C(C)C3C)c2c1 (stereo unspecified) | 14% | 0 | ? | -9% | ? | ?

Screens (PubChem)
